# PubChem BioAssay (Tox21)
# Where “and” joins values, the source holds several entries; their conditions need not be identical. Equal entries are not always repeated. Values without a mark were called inactive. Records with an inconclusive call do not appear. A call without a number means that no potency is given here. Calls of active or inactive are those of the source. Unless noted, the call rests on the fitted dose curve; in most records, active means well fitted curve in the direction sought with a large enough effect in the repeat runs; inconclusive means weak or mixed curves; inactive means no such curve, though single readings can be large; an effect the other way counts as inactive or inconclusive.
# What was measured:
# [1] = target: Progesterone receptor (Homo sapiens) (UniProt P06401); test: qHTS assay to identify small molecule antagonists of the progesterone receptor (PR) signaling pathway (AID 1346795; active means well fitted inhibition curve with a large enough effect in the signal ratio in the repeat runs, not every such curve was filed as active; the % refers to the signal ratio; further: potency means the concentration at half of the fitted maximal effect)
# In short: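 PR-UAS-bla HEK293T cells carrying a UAS-driven beta-lactamase reporter were plated in medium with 2% charcoal-stripped FBS and rested 6 hr at 37C. Compounds were added with 1 nM R5020 (final) for 16 hr, then FRET substrate loaded 2 hr at room temperature.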
# [2] = qHTS assay to identify small molecule agonists of the progesterone receptor (PR) signaling pathway - cell viability counter screen (AID 1346799; calls by dose curve; further: nearly all actives have a fitted effect of over 45% in size; further: potency means the concentration at half of the fitted maximal effect)
# In short: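 PR-UAS-bla HEK293T cells, 3,000 per well in medium with 2% charcoal-stripped FBS, were preincubated 6 hr at 37C, then exposed to compounds for 16 hr; viability was read as CellTiter-Glo luminescence after 30 min at room temperature.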
# [3] = qHTS assay to identify small molecule agonists of the TGF-beta/Smad signaling pathway - cell viability counter screen (AID 1346829); further: nearly all actives have a fitted effect of over 45% in size; further: potency means the concentration at half of the fitted maximal effect; on activity change, negative = cytotoxicity: top concentration of the series differs between compounds
# In short: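 Same-well cytotoxicity: CellTiter-Glo added after the 2 hr room-temperature beta-lactamase substrate step, luminescence measured 30 min later; cells had 5 hr of compound at 37 C.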
# [4] = qHTS assay to identify small molecule agonists of the TGF-beta/Smad signaling pathway (AID 1346859; active means well fitted activation curve with a large enough effect in the signal ratio in the repeat runs, not every such curve was filed as active; the % refers to the signal ratio; further: series mostly up to about 77 µM)
# In short: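 HEK 293T cells stably carrying a beta-lactamase reporter driven by the Smad binding element were seeded overnight, exposed to DMSO-dissolved compounds for 5 hr at 37 C, 5% CO2, then loaded with FRET substrate for 2 hr at room temperature.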
# [5] = target: Thyrotropin-releasing hormone receptor (Homo sapiens) (UniProt P34981); test: qHTS assay to identify small molecule antagonists of the thyrotropin-releasing hormone receptor (TRHR) signaling pathway (AID 1346877; active means well fitted inhibition curve with a large enough effect in the repeat runs, not every such curve was filed as active; further: series mostly up to about 51 µM)
# In short: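 Antagonism is measured as suppression of the calcium response to 1 nM TRH in TRHR-HEK293 cells that have been dye-loaded for 2 h at 37 °C after overnight plating. Each compound is tested at 15 concentrations in triplicate.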
# [6] = target: Thyrotropin-releasing hormone receptor (Homo sapiens) (UniProt P34981); test: qHTS assay to identify small molecule agonists of the thyrotropin-releasing hormone receptor (TRHR) signaling pathway (AID 1346891; calls by dose curve; further: series mostly up to about 58 µM)
# In short: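 TRHR-expressing HEK293 cells were plated 18 h at 37 °C/5% CO2, loaded with calcium dye 2 h at 37 °C, then given compound in DMSO; fluorescence was read kinetically for 3 min at 1 s intervals.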
# [7] = Human pregnane X receptor (PXR) small molecule agonists, qHTS cell viability counter screen (AID 1346977); further: nearly all actives have a fitted effect of over 50% in size; further: potency means the concentration at half of the fitted maximal effect
# In short: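 PXR-Luc HepG2 cells in medium with 5% charcoal-stripped FBS were pre-incubated 5hr, then exposed to compounds for 24hr at 37C. Viability was read in the same wells by CellTiter-Fluor fluorescence, reagent added after 23hr with a 1hr incubation.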
# [8] = Caspase-3/7 induction in HepG2 cells by small molecules, qHTS assay (AID 1346978); further: nearly all actives have a fitted effect of over 15% in size
# In short: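 Wild-type HepG2 cells (2,000/well) were settled 5 h at 37 C, 5% CO2, then exposed to compounds in DMSO for 17 h. Caspase-3/7 activity was read by luminescence 30 min after adding Caspase-Glo 3/7 reagent at room temperature.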
# [9] = qHTS assay to identify small molecule antagonists of the TGF-beta/Smad signaling pathway - cell viability counter screen (AID 1346824); further: nearly all actives have a fitted effect of over 50% in size; further: potency means the concentration at half of the fitted maximal effect
# In short: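 SBE-bla HEK 293T cells were plated overnight at 37 C, then given compounds in DMSO plus TGF-beta1 (added as 0.25 ng/mL solution) for 5 hr. After the bla read, CellTiter-Glo was added to the same wells and luminescence read after 30 min at room temperature.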
# Sequence of Progesterone receptor (Homo sapiens) (P06401 whole entry, looked up): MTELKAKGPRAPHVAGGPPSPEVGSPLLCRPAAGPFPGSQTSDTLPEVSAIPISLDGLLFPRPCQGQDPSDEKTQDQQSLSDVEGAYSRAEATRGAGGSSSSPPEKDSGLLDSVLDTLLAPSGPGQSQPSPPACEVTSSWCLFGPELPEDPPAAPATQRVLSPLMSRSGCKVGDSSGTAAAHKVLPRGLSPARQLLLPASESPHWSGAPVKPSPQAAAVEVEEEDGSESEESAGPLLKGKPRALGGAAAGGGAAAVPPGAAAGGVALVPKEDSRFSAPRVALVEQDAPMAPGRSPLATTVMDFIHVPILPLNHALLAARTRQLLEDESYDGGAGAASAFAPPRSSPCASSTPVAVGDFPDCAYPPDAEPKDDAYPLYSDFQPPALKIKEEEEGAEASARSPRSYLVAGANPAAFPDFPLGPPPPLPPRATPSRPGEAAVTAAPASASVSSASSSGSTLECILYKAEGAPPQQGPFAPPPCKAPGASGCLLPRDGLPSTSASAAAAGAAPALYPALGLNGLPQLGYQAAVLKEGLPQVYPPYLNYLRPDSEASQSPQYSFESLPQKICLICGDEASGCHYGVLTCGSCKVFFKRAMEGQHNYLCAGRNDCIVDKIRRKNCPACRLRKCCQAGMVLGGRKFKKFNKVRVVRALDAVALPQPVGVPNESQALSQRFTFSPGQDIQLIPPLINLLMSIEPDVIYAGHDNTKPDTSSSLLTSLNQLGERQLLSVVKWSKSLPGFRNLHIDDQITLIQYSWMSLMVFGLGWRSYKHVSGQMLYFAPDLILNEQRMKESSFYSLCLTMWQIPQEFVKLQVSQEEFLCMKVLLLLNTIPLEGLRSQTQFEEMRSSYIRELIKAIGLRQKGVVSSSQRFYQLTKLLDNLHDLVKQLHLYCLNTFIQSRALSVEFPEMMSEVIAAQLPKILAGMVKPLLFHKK
# Sequence of Thyrotropin-releasing hormone receptor (Homo sapiens) (P34981 whole entry, looked up): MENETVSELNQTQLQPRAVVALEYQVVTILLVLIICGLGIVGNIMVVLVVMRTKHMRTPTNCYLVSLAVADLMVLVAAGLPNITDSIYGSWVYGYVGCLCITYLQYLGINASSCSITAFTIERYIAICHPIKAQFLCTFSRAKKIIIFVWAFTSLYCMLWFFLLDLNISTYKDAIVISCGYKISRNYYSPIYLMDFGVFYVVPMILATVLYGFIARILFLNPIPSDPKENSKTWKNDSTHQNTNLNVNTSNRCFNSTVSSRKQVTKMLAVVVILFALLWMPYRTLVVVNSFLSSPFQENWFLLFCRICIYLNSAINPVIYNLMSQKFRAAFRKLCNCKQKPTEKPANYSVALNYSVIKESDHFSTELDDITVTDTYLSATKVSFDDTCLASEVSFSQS
compound,measurement,setting,value
CCCCCCOC(=O)C(C)CC (stereo not given),Potency,[1],inactive
same,Potency,[2],inactive
same,Potency,[3],inactive
same,Potency,[4],inactive
same,Potency,[5],inactive
same,outcome,[6],inactive
same,Potency,[7],inactive
same,Potency,[8],inactive
CNc1ccc([N+](=O)[O-])cc1,Potency,[1],54.6 µM (active)
same,Potency,[2],inactive
same,Potency,[9],inactive
same,Potency,[3],inactive
same,Potency,[5],inactive
same,outcome,[6],inactive
same,Potency,[7],43.4 µM (active)
same,Potency,[8],inactive
Cc1cc(C(C#N)c2ccc(Cl)cc2)c(Cl)cc1NC(=O)c1cc(I)cc(I)c1O (stereo not given),Potency,[1],29.8 µM (active)
same,Potency,[9],inactive
same,Potency,[3],inactive
same,Potency,[4],inactive
same,Potency,[5],inactive
same,outcome,[6],inactive
same,Potency,[7],16.8 µM (active)
same,Potency,[8],inactive
CC(C)CCCCCOC(=O)CCS,Potency,[1],inactive
same,Potency,[2],inactive
same,Potency,[3],inactive
same,Potency,[4],inactive
same,Potency,[5],inactive
same,outcome,[6],inactive
same,Potency,[7],inactive
same,Potency,[8],inactive
C=CC(=O)OCCOC(=O)C=C,Potency,[1],inactive
same,Potency,[2],inactive
same,Potency,[3],inactive
same,Potency,[4],inactive
same,Potency,[5],inactive
same,outcome,[6],inactive
same,Potency,[7],inactive
CC(C)Cn1cnc2c(N)nc3ccccc3c21,"activity change, negative = inhibition",[1],5.77% [at 18.9 µM]
same,"activity change, negative = cytotoxicity",[2],13.4% [at 19 µM]
same,"viability change, negative = cytotoxic",[9],1.27% [at 15.8 µM]
same,"activity change, negative = cytotoxicity",[3],6.14% [at 15.8 µM]
same,activation,[4],-1.86% [at 15.8 µM]
same,"activity change, negative = cytotoxicity",[7],-9.27% [at 19 µM]
same,caspase activation,[8],-2.38% [at 19 µM]
Fc1ccc(C(c2ccc(F)cc2)N2CCNCC2)cc1,Potency,[1],inactive
same,Potency,[9],inactive
same,Potency,[3],inactive
same,Potency,[4],inactive
same,Potency,[5],inactive
same,outcome,[6],inactive
same,Potency,[7],inactive
same,Potency,[8],inactive
CCCCC/C=C\C/C=C\CCCCCCCC(=O)O,Potency,[1],inactive
same,Potency,[9],inactive
same,Potency,[3],inactive
same,outcome,[6],inactive
same,Potency,[7],inactive
same,Potency,[8],inactive
CNC(=O)c1ccccc1Sc1ccc2c(/C=C/c3ccccn3)n[nH]c2c1,Potency,[1],16.8 µM (active)
same,Potency,[2],33.5 µM (active)
same,Potency,[4],inactive
same,Potency,[5],inactive
same,outcome,[6],inactive
same,Potency,[8],inactive
CC[C@H](C)COC(=O)/C=C/c1ccc(N=Cc2ccc(OC)cc2)cc1,Potency,[1],30.6 µM (active)
same,Potency,[2],inactive
same,Potency,[9],inactive
same,Potency,[3],inactive
same,Potency,[7],inactive
same,Potency,[8],inactive
C/C=C/C=C/COC(=O)C(C)C,Potency,[1],inactive
same,Potency,[2],inactive
same,Potency,[3],inactive
same,Potency,[4],inactive
same,Potency,[5],inactive
same,outcome,[6],inactive
same,Potency,[7],68.6 µM (active)
same,Potency,[8],inactive
Nc1cc(Cl)c(O)c(Cl)c1,Potency,[1],inactive
same,Potency,[2],inactive
same,Potency,[9],inactive
same,Potency,[3],inactive
same,Potency,[4],inactive
same,Potency,[7],inactive
same,Potency,[8],inactive
COc1cc2nc(N3CCN(C(=O)c4ccco4)CC3)nc(N)c2cc1OC,"activity change, negative = inhibition",[1],5.13% [at 18.9 µM]
same,"activity change, negative = cytotoxicity",[2],2.28% [at 19 µM]
same,"activity change, negative = cytotoxicity",[3],0.758% [at 15.8 µM]
same,Potency,[7],11.6 µM (active)
same,caspase activation,[8],12.8% [at 19 µM]
CC1=Nc2ccccc2C1(C)C,Potency,[1],30.7 µM (active)
same,Potency,[2],inactive
same,Potency,[3],inactive
same,Potency,[4],inactive
same,Potency,[5],inactive
same,outcome,[6],inactive
same,Potency,[7],inactive
same,Potency,[8],inactive
CN1CCCCC1CCN1c2ccccc2Sc2ccc(S(C)=O)cc21 (stereo not given),Potency,[1],inactive
same,Potency,[9],inactive
same,Potency,[3],inactive
same,Potency,[4],inactive
same,Potency,[5],inactive
same,outcome,[6],inactive
same,Potency,[8],inactive
O=C(O)CCN(C1(C(=O)NO)CCCC1)S(=O)(=O)c1ccc(Oc2ccc(F)cc2)cc1,Potency,[1],inactive
same,Potency,[2],inactive
same,Potency,[3],inactive
same,Potency,[5],inactive
same,outcome,[6],inactive
same,Potency,[7],inactive
same,Potency,[8],inactive
[Cu+],Potency,[1],inactive
same,Potency,[2],inactive
same,Potency,[9],inactive
same,Potency,[3],inactive
same,Potency,[4],inactive
same,Potency,[7],inactive
CC(C)(C)c1csc(-c2cc3cc(OCc4ccccc4CC(=O)O)ccc3o2)n1,Potency,[1],43.3 µM (active)
same,Potency,[9],inactive
same,Potency,[3],inactive
same,Potency,[5],inactive
same,outcome,[6],inactive
same,Potency,[7],61.1 µM (active)
same,Potency,[8],inactive
CN(C)c1ccc(C(=C2C=CC(=[N+](C)C)C=C2)c2ccc(N(C)C)cc2)cc1,Potency,[1],19.3 µM (active)
same,Potency,[2],27.2 µM (active) and 21.1 µM (active)
same,Potency,[9],19.4 µM (active) and 43.6 µM (active) and 19 µM (active)
same,Potency,[3],19.4 µM (active) and 49 µM (active) and 23.9 µM (active)
same,outcome,[6],inactive
same,Potency,[7],3.84 µM (active) and 2.73 µM (active) and 6.68 µM (active)
C#C[C@]1(OC(C)=O)CC[C@H]2[C@@H]3CCC4=C/C(=N/O)CC[C@@H]4[C@H]3CC[C@@]21CC,Potency,[1],29.8 µM (active)
same,Potency,[9],inactive
same,Potency,[3],inactive
same,Potency,[4],inactive
same,outcome,[6],inactive
CN(C)CCN1CCN(c2cccc(Cl)c2)C1=O,Potency,[1],inactive
same,Potency,[9],inactive
same,Potency,[3],inactive
same,Potency,[4],inactive
same,outcome,[6],inactive
same,Potency,[7],inactive
same,Potency,[8],inactive
Nc1ccc(Oc2ccc(Cl)cc2)cc1,Potency,[1],18.9 µM (active)
same,Potency,[9],inactive
same,Potency,[3],inactive
same,Potency,[4],inactive
same,Potency,[7],inactive
same,Potency,[8],inactive
Cc1ccc(O)c(O)c1,Potency,[1],42 µM (active)
same,Potency,[9],inactive
same,Potency,[3],inactive
same,Potency,[4],inactive
same,outcome,[6],inactive
same,Potency,[8],inactive
C[C@H]1NCc2cc(-c3ccc4c(=O)c(C(=O)O)cn(C5CC5)c4c3OC(F)F)ccc21,"activity change, negative = inhibition",[1],2.98% [at 18.9 µM]
same,"activity change, negative = cytotoxicity",[2],-10.9% [at 19 µM]
same,"activity change, negative = cytotoxicity",[3],0.347% [at 15.8 µM]
same,activation,[4],-4.87% [at 15.8 µM]
same,"activity, negative = inhibition",[5],5.68% [at 10.5 µM]
same,activation,[6],0.004% [at 11.8 µM]
same,"activity change, negative = cytotoxicity",[7],2.7% [at 19 µM]
same,caspase activation,[8],-1.73% [at 19 µM]
COc1ccc2cc1Oc1ccc(cc1)C[C@H]1c3c(cc4c(c3Oc3cc5c(cc3OC)CCN(C)[C@@H]5C2)OCO4)CCN1C,Potency,[1],inactive
same,Potency,[2],inactive
same,Potency,[3],inactive
same,outcome,[6],inactive
same,Potency,[7],11.9 µM (active)
